These results are taken from PubChem BioAssay (NCI).

Compounds without any hit were thinned out: in the full panel of roughly 83,000, 20% have a hit.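 Values shown are percent growth following 48 h exposure of cells in 96-well plates to a single concentration of compound; below 10 was considered active.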 Unmarked numbers belong to inactive results. Activity calls are given as the source filed them.

Among the test systems are SR leukemia; OVCAR-8 ovarian; OVCAR-5 ovarian; OVCAR-4 ovarian; SK-OV-3 ovarian; IGROV1 ovarian; OVCAR-3 ovarian; HS 578T breast; NCI/ADR-RES ovarian.
What all share (test): NCI-60 one-dose screen, 48 h (100 = growth as untreated, 0 = no growth, -100 = all killed)
Holding throughout (settings): 10 µM unless noted

For the compound `Fc1ccc(-c2nc(-c3nc4ncccc4[nH]3)cc3c2[nH]c2ccccc23)cc1F`, the growth is 76% in the assay with SR leukemia; 66.6% in the assay with OVCAR-8 ovarian; 93.5% in the assay on OVCAR-5 ovarian; 60.2% with OVCAR-4 ovarian; 111% in the assay on SK-OV-3 ovarian; 62.3% in the assay with IGROV1 ovarian. In addition, the growth in the assay on OVCAR-3 ovarian was 82%; with HS 578T breast, 96%; with NCI/ADR-RES ovarian, 61.4%.
With `O=C(Nc1ccncc1)C(=O)c1cn(S(=O)(=O)c2ccc(Br)cc2)c2ccccc12`, the growth was 26.1% with SR leukemia; 58.6% in the assay with OVCAR-8 ovarian; 64.4% in the assay with OVCAR-5 ovarian; 73.3% with OVCAR-4 ovarian; 93.9% with SK-OV-3 ovarian; 45.1% in the assay on IGROV1 ovarian. The growth is 14.7% in the assay with OVCAR-3 ovarian, 56.2% in the assay on HS 578T breast and 9.49% (active) in the assay on NCI/ADR-RES ovarian.
Consider `O=[N+]([O-])c1ccc(Sc2ncccn2)c([N+](=O)[O-])c1`, for which the growth is -20.3% (active) in the assay with SR leukemia; 65.8% in the assay with OVCAR-8 ovarian; 81.1% in the assay with OVCAR-5 ovarian; 51.8% in the assay on OVCAR-4 ovarian; 95.2% in the assay with SK-OV-3 ovarian; -9.02% (active) in the assay on IGROV1 ovarian. The growth was 7.76% (active) in the assay with OVCAR-3 ovarian, 88.6% in the assay with HS 578T breast and 53.8% with NCI/ADR-RES ovarian.
For the compound `C=C1CCC2C(C)(CO)C(O)CCC2(C)C1C/C=C1/C(=O)OCC1Oc1ccccc1C` (centres undefined), the growth in the assay with SR leukemia was 50.7%; with OVCAR-8 ovarian it was 72.5%; in the assay with OVCAR-5 ovarian, 91.8%; in the assay with OVCAR-4 ovarian, 74.8%; in the assay on SK-OV-3 ovarian, 122%; with IGROV1 ovarian, 73.7%. Moreover, the results for the growth in the assay on OVCAR-3 ovarian, in the assay on HS 578T breast and in the assay on NCI/ADR-RES ovarian were 34.3%, 105% and 81.1%, respectively.
As for `N=C(N)c1ccc(-c2ccc(-c3cncc4ccccc34)s2)cc1F`, the growth is -3.96% (active) in the assay on SR leukemia; -51.6% (active) with OVCAR-8 ovarian; -94.7% (active) in the assay on OVCAR-5 ovarian; -78.6% (active) in the assay with OVCAR-4 ovarian; -87.5% (active) in the assay on IGROV1 ovarian; -91.6% (active) with OVCAR-3 ovarian. In addition, the growth with HS 578T breast was 88.9%; in the assay with NCI/ADR-RES ovarian, 1.93% (active).
As to `CC12CCC3C4(C)COC(c5ccccc5Cl)OC4CCC3(C)C1CC(C1=CCOC1=O)O2` (centres undefined), the growth is 28% with SR leukemia; 65.1% with OVCAR-8 ovarian; 91.3% in the assay with OVCAR-5 ovarian; 31.2% with OVCAR-4 ovarian; 94.5% in the assay with SK-OV-3 ovarian; 82.9% in the assay on IGROV1 ovarian. The figures for the growth with OVCAR-3 ovarian, with HS 578T breast and with NCI/ADR-RES ovarian were 64.4%, 76.1% and 63.2%, respectively.
On to `Brc1cccc(-c2cc(-c3ccc4c(c3)OCCCO4)[nH]n2)c1`, for which the growth in the assay with SR leukemia was 41.7% [25 µM]; in the assay on OVCAR-8 ovarian it was 69.3% [25 µM]; with OVCAR-5 ovarian, 63% [25 µM]; with OVCAR-4 ovarian, 68.1% [25 µM]; in the assay on IGROV1 ovarian, 46.8% [25 µM]; in the assay with OVCAR-3 ovarian it was 48.7% [25 µM]. Also, the values for the growth with HS 578T breast and in the assay with NCI/ADR-RES ovarian were 71.1% [25 µM] and 22.1% [25 µM], respectively.
Take `COc1ccc(S(=O)(=O)NCCCNc2nccc(-n3ccc4cccnc43)n2)cc1`: the growth is 90.7% in the assay with SR leukemia; 92.7% in the assay with OVCAR-8 ovarian; 100% in the assay with OVCAR-5 ovarian; 81.5% with OVCAR-4 ovarian; 119% with SK-OV-3 ovarian; 103% in the assay with IGROV1 ovarian. Besides, the growth is 98.8% in the assay with OVCAR-3 ovarian, 92.3% with HS 578T breast and 91.1% in the assay with NCI/ADR-RES ovarian.
Consider `COc1ccc(-c2cn(-c3cccc(C(=O)/C=C/c4cc(OC)c(OC)c(OC)c4)c3)c(=O)[nH]2)cc1OC`, for which the growth is 6.01% (active) in the assay with SR leukemia; 64.9% with OVCAR-8 ovarian; 93.6% in the assay with OVCAR-5 ovarian; 85.7% in the assay on OVCAR-4 ovarian; 82.7% in the assay on SK-OV-3 ovarian; 98.2% with OVCAR-3 ovarian. The growth with HS 578T breast is 87.9%; in the assay with NCI/ADR-RES ovarian, 90.7%.
Take `c1ccc(-c2nc(N3CCNCC3)c3nc(-c4ccccc4)oc3n2)cc1`: the growth was 0.501% (active) with SR leukemia; -30.5% (active) in the assay with OVCAR-8 ovarian; -1.51% (active) with OVCAR-5 ovarian; -65.1% (active) in the assay with OVCAR-4 ovarian; -83.6% (active) in the assay with IGROV1 ovarian; -90.6% (active) with OVCAR-3 ovarian. Further, the figures for the growth in the assay on HS 578T breast and in the assay with NCI/ADR-RES ovarian were 88.9% and -69.2% (active), respectively.
With `O=S(=O)(c1ccc(OCCO)cc1)c1ccc(OCCO)cc1`, the growth in the assay on SR leukemia was 99.4%; with OVCAR-8 ovarian, 102%; in the assay with OVCAR-5 ovarian, 101%; in the assay with OVCAR-4 ovarian, 111%; in the assay with SK-OV-3 ovarian it was 118%; with IGROV1 ovarian, 87.5%. Besides, in the assay on NCI/ADR-RES ovarian, the growth was 103%.
For the compound `CC12CCCC(CC(=O)c3[nH]c4ccccc4c31)C2` (centres undefined), the growth in the assay with SR leukemia was 15.5%; in the assay on OVCAR-8 ovarian it was 31.1%; in the assay with OVCAR-5 ovarian it was 34.6%; in the assay with OVCAR-4 ovarian, 60.7%; in the assay with SK-OV-3 ovarian, 53.4%; with IGROV1 ovarian, 24.6%. For the same compound, the growth is -26.1% (active) in the assay on OVCAR-3 ovarian, 12.8% with HS 578T breast and 5.24% (active) with NCI/ADR-RES ovarian.
Turning to `COc1ccc(-c2cc(-c3ccccc3)nc(SCCCC(=O)NO)n2)cc1OC`, the growth with SR leukemia was 4.39% (active); in the assay on OVCAR-8 ovarian, 5.05% (active); with OVCAR-5 ovarian it was 11%; in the assay on OVCAR-4 ovarian, 6.41% (active); with SK-OV-3 ovarian it was -0.339% (active); in the assay on IGROV1 ovarian, 15.6%. The growth in the assay on OVCAR-3 ovarian is -22.7% (active); in the assay on HS 578T breast, 18%; in the assay with NCI/ADR-RES ovarian, -12.3% (active).
As to `C1=Cc2ccccc2N(c2nnc(-c3ccccc3)o2)c2ccccc21`, the growth in the assay on SR leukemia was 32.3%; in the assay with OVCAR-8 ovarian it was 95.4%; in the assay on OVCAR-5 ovarian, 98.2%; in the assay on OVCAR-4 ovarian, 92.1%; with SK-OV-3 ovarian, 114%; in the assay with IGROV1 ovarian, 92.9%. In addition, the figures for the growth in the assay on OVCAR-3 ovarian, with HS 578T breast and in the assay on NCI/ADR-RES ovarian were 107%, 102% and 92.2%, respectively.
As to `C=C1CCC2C(C)(CO)C(O)CCC2(C)C1CC(NCc1ccccc1)C1=CCOC1=O` (centres undefined), the growth in the assay with SR leukemia was 99.8%; with OVCAR-8 ovarian it was 94%; in the assay on OVCAR-5 ovarian it was 94.3%; in the assay on OVCAR-4 ovarian, 97.8%; in the assay on SK-OV-3 ovarian, 105%; with IGROV1 ovarian it was 102%. For the same compound, the growth in the assay with OVCAR-3 ovarian was 105%; in the assay on HS 578T breast, 104%; with NCI/ADR-RES ovarian, 95.9%.
